Source: PubChem BioAssay (NCATS)
Records with an inconclusive call do not appear. The source made the active and inactive calls. Calls come from the whole dose curve; as a rule, active = well fitted curve in the direction sought with a large enough effect; inconclusive = small, poorly fitted or top-dose-only effect, or another doubt; inactive = no such curve, though single readings can be large; an effect the other way counts as inactive or inconclusive.

Key:
[1] = test system: 3D7; assay: qHTS profiling for inhibitors of Plasmodium falciparum proliferation (AID 504749); note: nearly all actives have a fitted effect of over 60% in size; conditions: P. falciparum in erythrocytes, SYBR Green DNA, 72 h; series mostly up to 12.8 µM
Outline: (§1)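 Parasite proliferation within erythrocytes, 72 h exposure. Endpoint: SYBR Green I fluorescence after overnight lysis at room temperature. Controls: 0.29 uM artemisinin, DMSO.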

[2] = test system: 7G8; assay: as above; conditions: P. falciparum in erythrocytes, SYBR Green DNA, 72 h; series mostly up to 12.8 µM
Outline: as §1

[3] = test system: AA1029; assay: as above; conditions: P. falciparum in erythrocytes, SYBR Green DNA, 72 h; series mostly up to 12.8 µM
Outline: as §1

[4] = test system: ATS189; assay: as above; conditions: P. falciparum in erythrocytes, SYBR Green DNA, 72 h; series mostly up to 12.8 µM
Outline: as §1

[5] = test system: CP191; assay: as above; conditions: P. falciparum in erythrocytes, SYBR Green DNA, 72 h; series mostly up to 12.8 µM
Outline: as §1

[6] = test system: CP194; assay: as above; conditions: P. falciparum in erythrocytes, SYBR Green DNA, 72 h; series mostly up to 12.8 µM
Outline: as §1

[7] = test system: CP203; assay: as above; conditions: P. falciparum in erythrocytes, SYBR Green DNA, 72 h; series mostly up to 12.8 µM
Outline: as §1

[8] = test system: CP215; assay: as above; conditions: P. falciparum in erythrocytes, SYBR Green DNA, 72 h; series mostly up to 28.7 µM
Outline: as §1

[9] = test system: CP237; assay: as above; conditions: P. falciparum in erythrocytes, SYBR Green DNA, 72 h; series mostly up to 12.8 µM
Outline: as §1

[10] = test system: CP247; assay: as above; conditions: P. falciparum in erythrocytes, SYBR Green DNA, 72 h; series mostly up to 12.8 µM
Outline: as §1

[11] = test system: CP268; assay: as above; conditions: P. falciparum in erythrocytes, SYBR Green DNA, 72 h; series mostly up to 12.8 µM
Outline: as §1

[12] = test system: CP286; assay: as above; conditions: P. falciparum in erythrocytes, SYBR Green DNA, 72 h; series mostly up to 12.8 µM
Outline: as §1

[13] = test system: DIV30; assay: as above; conditions: P. falciparum in erythrocytes, SYBR Green DNA, 72 h; series mostly up to 12.8 µM
Outline: as §1

[14] = test system: ICS; assay: as above; conditions: P. falciparum in erythrocytes, SYBR Green DNA, 72 h; series mostly up to 12.8 µM
Outline: as §1

[15] = test system: P94_40; assay: as above; conditions: P. falciparum in erythrocytes, SYBR Green DNA, 72 h; series mostly up to 12.8 µM
Outline: as §1

[16] = test system: PAD; assay: as above; conditions: P. falciparum in erythrocytes, SYBR Green DNA, 72 h; series mostly up to 12.8 µM
Outline: as §1

[17] = test system: PC26; assay: as above; conditions: P. falciparum in erythrocytes, SYBR Green DNA, 72 h; series mostly up to 12.8 µM
Outline: as §1

[18] = test system: TAB109; assay: as above; conditions: P. falciparum in erythrocytes, SYBR Green DNA, 72 h; series mostly up to 12.8 µM
Outline: as §1

[19] = test system: TAB165; assay: as above; conditions: P. falciparum in erythrocytes, SYBR Green DNA, 72 h; series mostly up to 12.8 µM
Outline: as §1

[20] = S16 Schwann cell viability assay (CellTiter-Glo assay) (AID 624031);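 note: cellular ATP luminescence as a viability measure; nearly all actives have a fitted effect of over 70% in size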
Outline: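 Native S16 Schwann cells (rat), serum-containing medium, overnight attachment then 24 h drug exposure at 37 °C/5% CO2. CellTiter-Glo ATP signal; normalized to cell-free and vehicle wells.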

Measured: Potency

C[C@@H](C(=O)O)c1ccc(C(=O)c2cccs2)cc1
not listed: [20]
inactive: all other assays above

C[n+]1ccccc1/C=N\O
inactive: all assays above

COc1ccccc1OC[C@H](O)COC(N)=O
inactive: all assays above

CCCN[C@@H](C)C(=O)Nc1c(C)csc1C(=O)OC
inactive: all assays above

COc1ccc(C[C@@H]2c3cc(OC)c(OC)cc3CC[N@+]2(C)CCC(=O)OCCCCCOC(=O)CC[N@@+]2(C)CCc3cc(OC)c(OC)cc3[C@H]2Cc2ccc(OC)c(OC)c2)cc1OC
inactive: all assays above

Cn1c(=O)c2c(ncn2C[C@@H](O)CO)n(C)c1=O
not listed: [5]
inactive: all other assays above

CC1(C)S[C@@H]2[C@H](NC(=O)[C@H](C(=O)O)c3ccsc3)C(=O)N2[C@H]1C(=O)O
inactive: all assays above

CCC[C@H]1C(=O)N2C(N(C)C)=Nc3ccc(C)cc3N2C1=O
inactive: all assays above

NC(=O)OC[C@H](O)COc1ccc(Cl)cc1
inactive: all assays above

CN(N=O)C(=O)N[C@H]1[C@@H](O)[C@H](O)[C@H](CO)O[C@@H]1O
inactive: all assays above

O=c1[nH]c(=O)n([C@@H]2C[C@H](O)[C@H](CO)O2)cc1I
inactive: all assays above
